# Laboratory results taken from PubChem BioAssay (NCI).
# About 83,000 compounds went through this panel and 20% of them were active in at least one assay; those are over-represented in the sample as a whole.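 Interpretation: 100, growth as untreated; towards 0, rising growth inhibition; 0, no net growth; 0 to -100, cell death. Compounds scoring below 10 were considered active.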 A number with no mark means an inactive call. Active and inactive are the calls of the source.
# Test system: SN12C renal
# Assay: NCI-60 one-dose screen, 48 h (100 = growth as untreated, 0 = no growth, -100 = all killed)
# Conditions: 10 µM unless noted
row,SMILES,growth
1,OC(c1ccccc1)(c1ccccc1)c1ccccc1-c1ccccc1,89%
2,Clc1ccc(-c2nc(-c3c[nH]c4ncccc34)cs2)cc1,62.4% [100 µM]
3,CC(=O)c1cc(-c2ccccc2N)n(-c2ccc3c(c2)OCO3)c1C,29.1%
4,CC1O[C@@H]2C[C@@](O)([C@H]1O)n1c3ccccc3c3c4c(c5c6ccccc6n2c5c31)C(=O)NC4=O (stereo partly drawn),55.1%
5,COC(=O)/C(CCC=C(C)C)=C1\[C@@H](OC(C)=O)C[C@@]2(C)[C@H]1CC(=O)[C@H]1[C@@]3(C)CCC(N4CCCC4)[C@@H](C)[C@@H]3CC[C@@]12C (stereo partly drawn),89%
6,CN(C)c1ccc(/C=C2/C=C(c3ccccc3)OC2=O)cc1,107%
7,COc1cc(-c2nc3occn3c2-c2ccnc(NCCCNS(=O)(=O)c3ccccc3)n2)ccc1F,44%
8,O=C(Nc1ccccc1)c1sc(-c2ccccc2)cc1O,105%
9,CCOC(=O)c1c2c(n3c1NCC3)-c1ccccc1C2=O,98.3%
10,C/C(=N\Nc1nc(C)cs1)c1cc2ccccc2o1,91.8%
11,CCOC(=O)C1=C(c2ccccc2)N=c2s/c(=C/c3ccc(Br)cc3)c(=O)n2C1c1ccc(O)cc1 (stereo not drawn),85.2%
12,COc1ccc(C2CC(c3ccc(Nc4nc(Nc5ccc(F)cc5)nc(Nc5ccc(F)cc5)n4)cc3)=NN2C(C)=O)cc1 (stereo not drawn),116%
13,c1ccc2cc(Cn3c[n+](Cc4ccc5ccccc5c4)c4ccccc43)ccc2c1,5.14% (active)
